This is part of a sample that, as a whole, favours compounds with a hit. Of some 83,000 tested, about 20% had one in any assay.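 A percent growth of 40 corresponds to 60% growth inhibition; 0 means no net growth; -100 means all cells died. Active threshold: below 10.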 Values without a mark were called inactive. Calls of active or inactive are those of the source.
system: NCI-H23 lung; experiment: NCI-60 one-dose screen, 48 h (100 = growth as untreated, 0 = no growth, -100 = all killed); conditions: 10 µM unless noted

| SMILES | growth |
| --- | --- |
| COc1ccc2c(c1)OC1=C(C(=O)OC1)C2c1cc(OC)c2c(c1)OCO2 (centres undefined) | 46.2% |
| Cc1cccc(/C=N/Nc2cc(C)c3cccc(C)c3n2)n1 | 94.3% |
| COc1ccc(C2C=C(c3ccc(Cl)cc3)N=C3SC=C(C)N32)c(Br)c1 (centres undefined) | 50.1% |
| COC1=C(OC)C(=O)C(CCCCCCCCCC[P+](c2ccccc2)(c2ccccc2)c2ccccc2)=C(C)C1=O | -8.24% (active) |
| CC1CN(c2oc(-c3ccccc3)nc2C#N)CC(C)O1 (centres undefined) | 112% |
| COc1ccc(Cn2cc3c(c2-c2cc(OC)c(OC)c(OC)c2)CCc2cnoc2-3)cc1 | 22.8% |
| COc1ccc(C2=C(c3cc(OC)c(OC)c(OC)c3)C(=O)CC2)cc1 | 14.2% |
| COc1ccc2c(c1)NC1=C(C(=O)OC1)C2c1cc(OC)c2c(c1)OCO2 (centres undefined) | 33% |
| O=[N+]([O-])c1cc(S(=O)(=O)Oc2ccccc2)ccc1Cl | 30.7% |
| COc1cc(NC(N)=NCCC(C)(C)Oc2ccc(C(F)(F)F)cc2)ncc1C#N | 1.1% (active) |
| COc1ccc(Nc2nn3c(-c4ccccc4)cc(-c4ccccc4)nc3c2C(N)=O)c(OC)c1 | 33.5% |
| CC[N+](CC)=c1cc2oc3cc(N(C)C)ccc3nc-2cc1C | 8.14% (active) |
| COc1ccc(Nc2ncccc2C(=O)NCc2cn(Cc3cccc(Oc4ccccc4)c3)nn2)cc1 | 54.6% |
| CN(C)CCOC(=O)Nc1ccccc1Cl | 98.3% |
| CN1CCN(Cc2ccc(NC(=O)c3cncc(C#Cc4cnc(N)c5cnccc45)c3)cc2C(F)(F)F)CC1 | 4.51% (active) |
| CCC1=CCC[C@@]2(C)CCC[C@@]3(C)CCCC(C)(C)[C@]1([O-])[O+]32 | 99.7% |
| CCNc1nc(S(=O)(=O)CC)nc2ccccc12 | 103% |
| CC12CCC3C4(C)COC(c5ccco5)OC4CCC3(C)C1CC(C1=CCOC1=O)O2 (centres undefined) | 103% |
| Cc1cc(C)n(-c2nnc3n2N=C(c2ccc(-c4ccccc4)cc2)CS3)n1 | 75.7% |
| N=c1ccc2nc3ccc(N)cc3sc-2c1 | 12.8% |

| SMILES | growth |
| --- | --- |
| CN(C)CCCC(C#N)c1ccccc1 (centres undefined) | 103% |
| O=S(=O)(NCCCNc1nccc(-n2ccc3cccnc32)n1)c1cccc(C(F)(F)F)c1 | 108% |
| COc1cccc(-c2cc3c(O)cc(C#N)cc3[nH]2)c1 | 92.5% |
| CCCCCCCCCCCCNC(=O)[C@H]1CSC(c2ccsc2)N1 (some centres undefined) | -52.9% (active) |
| c1ccc(Nc2nc(Nc3ccccc3)nc(Nc3ccccc3)n2)cc1 | 86.5% |
| O=C(Oc1ccccc1[N+](=O)[O-])C1CCCN1C(=O)OCc1ccccc1 (centres undefined) | 95.1% |
| O=C(/C=C\c1cccc([N+](=O)[O-])c1)/C=C/c1cccc([N+](=O)[O-])c1 | 92.3% |
| CCCCCCCCCCCCNC(=O)[C@H]1CSC(c2cc3ccccc3s2)N1 (some centres undefined) | -7.5% (active) |
| COc1ccc(S(=O)(=O)Nc2cc(/C=C\c3cc(OC)c(OC)c(OC)c3)cc(OC)c2OC)cc1 | 36.2% |
| Oc1ccc(Cl)cc1-c1cc(-c2ccc(F)cc2)n[nH]1 | 53.5% |
| CCCCN(CCCC)C(=O)CC | 102% |
| COc1ccc(N2CCN(Cc3cc(C(=O)/C=C/c4c[nH]c5ccccc45)ccc3O)CC2)cc1 | 102% |
| O=C1c2c(c3c4ccccc4n(CCCCCCBr)c3c3[nH]c4ccccc4c23)C(=O)N1O | -0.173% (active) |
| CCCCCCCC[C@@H](O)CC(=O)N[C@@H](CC(N)=O)C(=O)N[C@@H](CCC(N)=O)C(=O)N[C@@H](CC(=O)c1cc(C)cc(O)c1C(=O)c1c(O)cccc1O)CC(C)C | 23.5% |
| S=C(S)NCCc1c[nH]c2ccccc12 | 99% |
| O=C1/C(=C/c2ccccc2)Oc2ccc(O)c(I)c21 | 96.5% |
| COc1ccc(C2=CC(c3cc(OC)c(OC)c(OC)c3)NC(=O)N2)cc1OC (centres undefined) | 27.3% |
| O=C(O)C1CCCCN1c1nc(Cl)nc(Cl)n1 (centres undefined) | 98.9% |
| O=S(=O)(NCCCNc1nccc(-n2ccc3cccnc32)n1)c1ccc(Br)cc1 | 108% |

Reference: PubChem BioAssay (NCI)
